Marburg entry inh = inhibitors of Marburg virus binding or cell entry. AID 540276. Marburg virus pseudotyped entry inhibition, cell reporter. Potency, µM (top dose mostly 37.8 µM), usual class: inhibitors. 300,000 compounds, 1.8% hits; calls by dose curve; tested in HEK293 cells
Lassa entry inh = Lassa virus entry inhibition; Lassa virus pseudotype entry inhibition, cell reporter; Potency, µM (top dose mostly 37.9 µM), usual class: inhibitors; 300,000 compounds, 1.2% hits; calls by dose curve; tested in HEK293 cells; further: nearly all actives have a fitted effect of over 50% in size
HCV inhibitor = inhibitors of hepatitis C virus infection; AID 651820; Potency, µM (top dose mostly 41.8 µM), hits mostly inhibitors; 340,000 compounds, 3.4% hits; Huh7.5.1 HCVcc-Cre infection, luciferase reporter, 44 h; active means well fitted inhibition curve with a large enough effect; inconclusive means small, poorly fitted or top-dose-only effect, or another doubt; inactive means no such curve, though single readings can be large or run the other way
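Cells (1,000/well) were plated 4 h before compound, then infected with HCVcc-Cre virus (~0.5 moi). After 44 h further culture, infection was read as luciferase luminescence following a 15 min substrate incubation at room temperature.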
HCMV inh = blocks human cytomegalovirus replication. activity change, negative = inhibition, % at 57.5 µM. HFF cells, HCMV-luciferase reporter, 72 h; active compounds read low. 410,000 compounds, 4.5% hits; in the data active means activity change below about -60%; inconclusive means no clear call, values can overlap the other calls; inactive means above about -39%
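Cell-based, HFFs, 1000 cells/well, 16 h 37C; cpds in DMSO + HCMV-luc, MOI 1 PFU/cell; 72 h 37C; OneGlo luminescence after 5 min RT; norm. to buffer vs Salinomycin 10uM.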
FMDV inh = foot and mouth disease virus antiviral activity; FMDV antiviral cell-based qHTS; Potency, µM (titrated, usually from 57.9 µM), usual class: inhibitors; 410,000 compounds, 1.2% hits; AID 1159524; calls by dose curve; tested in HEK293T cells; further: read-out not given here; nearly all actives have a fitted effect of over 45% in size
Of the large screens only hits and unclear results are named; the others gave an inactive call; ! = not confirmed by another sample. This is a sample that favours compounds with a hit; in the whole collection about 7.9% have one here.

CCC1CCCCN1CCCNC(=O)c1cc2c(=O)n(CC)c3ccccc3c2s1 (stereo not drawn)	Lassa entry inh inconclusive (no result: HCV inhibitor)
Cn1c(CN2CCN(S(C)(=O)=O)CC2)nc2cc([N+](=O)[O-])ccc21	Marburg entry inh inconclusive, HCMV inh -101
CCN(CC)C(=O)c1ccc(-c2nnc(OC)c3ccccc23)cc1	HCMV inh -66
Cc1ccc(OCc2nnc(SCC(=O)c3cccc([N+](=O)[O-])c3)n2C)cc1	HCV inhibitor 8.91µM
CC(C)Oc1ccc(CNC(=O)C2CCN(Cc3cc4ccccc4n3Cc3ccccc3)CC2)cc1	none (no result: Marburg entry inh, HCV inhibitor)
O=C(CCN1N=C(c2ccccc2)CCC1=O)NCCc1ccc(Cl)cc1	HCMV inh inconclusive (no result: Marburg entry inh, HCV inhibitor)
COc1cc(C2c3cc4c(cc3C(O)C3COCC23)OCO4)cc(OC)c1OC (stereo not drawn)	Marburg entry inh inconclusive, HCV inhibitor inconclusive
CC(C)CNc1ncnc2c1ncn2[C@H]1CN(Cc2ccc3c(c2)OCO3)C[C@@H](CO)O1	HCMV inh -66.2 (no result: Marburg entry inh, Lassa entry inh, HCV inhibitor)
CCn1c(CN2c3ccccc3Sc3ccccc32)n[nH]c1=S	Marburg entry inh inconclusive, HCMV inh -62
Cc1ccc(CCNc2ncnc(Cl)c2N)cc1	Marburg entry inh inconclusive, HCV inhibitor 1µM, HCMV inh -84
Cc1ccc(Cn2c(=O)n(-c3ccc(C)c(C)c3)c(=O)c3c(C)c(C)sc32)cc1	none (no result: HCV inhibitor)
C[C@@]12C(=O)N(c3cccc(F)c3)C(=O)N1[C@@H]1c3ccccc3OC[C@@H]1[C@H]2c1ccccc1	HCV inhibitor inconclusive, HCMV inh -101, FMDV inh inconclusive (no result: Marburg entry inh, Lassa entry inh)
O=C(CSc1nc2ccccc2[nH]1)Nc1ccccc1F	HCMV inh -100 (no result: FMDV inh)
COc1ccc2c(c1)/C(=N/OC(=O)c1cccs1)CCC2	none
Cc1ccc2nc(-c3cccc(-c4cccc(Cl)c4)c3)c(NCc3ccccc3)n2c1	FMDV inh 35.5µM (no result: Marburg entry inh, Lassa entry inh)
O=C(Nc1ccc(Br)cc1F)c1cc(S(=O)(=O)NC2CCCC2)ccc1F	none (no result: Marburg entry inh, HCV inhibitor)
Cc1cccc2cc(COC(=O)c3cccs3)c(=O)[nH]c12	HCMV inh -65.4
O=C(N/N=C/c1ccc([N+](=O)[O-])s1)c1ccncc1	Marburg entry inh inconclusive, HCV inhibitor inconclusive (no result: HCMV inh)
Cn1ncc([N+](=O)[O-])c1C(=O)Nc1ccn(Cc2ccccc2F)n1	HCMV inh -62 (no result: HCV inhibitor)
Cc1ccc(-n2nc3c(N4CCC(C(=O)NC5CCC(C)CC5)CC4)nnc(C)c3c2C)cc1 (stereo not drawn)	none (no result: Marburg entry inh, HCV inhibitor)
C(=N\Nc1nc2ccccc2[nH]1)/c1ccc2c(c1)OCCO2	HCV inhibitor inconclusive (no result: Marburg entry inh, Lassa entry inh)
COc1cccc(NC(=O)CCC(=O)N2Cc3ccccc3Oc3ncccc32)c1	none (no result: Marburg entry inh, HCV inhibitor)
CN1CCN(c2ccc(Cl)cc2NC(=O)/C=C/c2cccc(F)c2)CC1	Marburg entry inh 5µM, HCV inhibitor inconclusive
COc1ccc2nc(N(Cc3cccnc3)C(=O)C3CCCCC3)sc2c1	HCMV inh inconclusive (no result: Marburg entry inh, HCV inhibitor)
Cc1sc2ncnc(Sc3ccccc3C(=O)Nc3ccc(Br)cc3)c2c1C	HCV inhibitor 5.62µM
Cc1ccc(C)c(NC(=O)CCOc2ccccc2)c1	HCMV inh -67!
CCC1(c2ccccc2)NC(=O)N(CC(=O)Nc2cc(S(=O)(=O)N3CCCCC3)ccc2OC(C)C)C1=O (stereo not drawn)	Marburg entry inh inconclusive, HCV inhibitor 10µM
c1ccc(CNc2ncnc3ccccc23)cc1	Marburg entry inh inconclusive, Lassa entry inh inconclusive, HCV inhibitor inconclusive, HCMV inh -97.1!, FMDV inh inconclusive
O=S(=O)(c1ccccc1)c1nc(-c2ccc(F)cc2)oc1NCc1ccccc1	Marburg entry inh inconclusive (no result: HCV inhibitor)
CC1Sc2ccc(S(=O)(=O)N3CCC(C(=O)N(C)Cc4ccco4)CC3)cc2NC1=O (stereo not drawn)	Marburg entry inh inconclusive, Lassa entry inh inconclusive, HCV inhibitor inconclusive, FMDV inh inconclusive
COCCCC/C(=N\OCCN)c1ccc(C(F)(F)F)cc1	Marburg entry inh 10µM, Lassa entry inh 6.5µM, HCV inhibitor 16µM!
CN(c1ccccc1)S(=O)(=O)c1cccc(C(=O)N2CCCCCC2)c1	Lassa entry inh inconclusive, HCV inhibitor inconclusive
CCOc1ccccc1NC(=O)CN1C=NS(=O)(=O)c2ccccc21	none (no result: Marburg entry inh, HCV inhibitor)
CCOc1ccc(S(=O)(=O)N2CCCCC2)cc1NC(=O)CN1C(=O)NC(CC)(c2ccccc2)C1=O (stereo not drawn)	Marburg entry inh inconclusive, Lassa entry inh inconclusive, HCV inhibitor inconclusive
COc1ccccc1N1CCN(C(=O)c2ccc(CSc3ccccc3)cc2)CC1	Marburg entry inh inconclusive, Lassa entry inh inconclusive, HCMV inh -92, FMDV inh inconclusive

High-throughput results from PubChem BioAssay.
